Source: PubChem
Rows were chosen to be rich in hits. Some 3.5% of all compounds tested hit in one or more screens of this group.
BoNT F protease: inhibitors of Botulinum neurotoxin F light chain protease. Multiplex microsphere protease cleavage assay, flow cytometry. inhibition, % at 10 µM. hit rate 0.22% among 360,000; in the data active means inhibition above about 35%, passing the limit was not always enough; inconclusive means no clear call, values can overlap the other calls
BoNT-A LC inh2: blocks Botulinum neurotoxin A light chain protease; multiplex microsphere protease substrate cleavage, flow cytometry; inhibition, % at 10 µM; AID 588499; hit rate 0.17% among 360,000; in the data active means inhibition above about 30%; inconclusive means no clear call, values can overlap the other calls
Anthrax LF inh2: blocks Bacillus anthracis lethal factor protease. hit rate 0.12% among 360,000. inhibition, % at 10 µM. P15917. multiplex microsphere protease cleavage assay, LF; in the data active means inhibition above about 30%; inconclusive means no clear call, values can overlap the other calls
Target sequence (P15917 whole entry, looked up): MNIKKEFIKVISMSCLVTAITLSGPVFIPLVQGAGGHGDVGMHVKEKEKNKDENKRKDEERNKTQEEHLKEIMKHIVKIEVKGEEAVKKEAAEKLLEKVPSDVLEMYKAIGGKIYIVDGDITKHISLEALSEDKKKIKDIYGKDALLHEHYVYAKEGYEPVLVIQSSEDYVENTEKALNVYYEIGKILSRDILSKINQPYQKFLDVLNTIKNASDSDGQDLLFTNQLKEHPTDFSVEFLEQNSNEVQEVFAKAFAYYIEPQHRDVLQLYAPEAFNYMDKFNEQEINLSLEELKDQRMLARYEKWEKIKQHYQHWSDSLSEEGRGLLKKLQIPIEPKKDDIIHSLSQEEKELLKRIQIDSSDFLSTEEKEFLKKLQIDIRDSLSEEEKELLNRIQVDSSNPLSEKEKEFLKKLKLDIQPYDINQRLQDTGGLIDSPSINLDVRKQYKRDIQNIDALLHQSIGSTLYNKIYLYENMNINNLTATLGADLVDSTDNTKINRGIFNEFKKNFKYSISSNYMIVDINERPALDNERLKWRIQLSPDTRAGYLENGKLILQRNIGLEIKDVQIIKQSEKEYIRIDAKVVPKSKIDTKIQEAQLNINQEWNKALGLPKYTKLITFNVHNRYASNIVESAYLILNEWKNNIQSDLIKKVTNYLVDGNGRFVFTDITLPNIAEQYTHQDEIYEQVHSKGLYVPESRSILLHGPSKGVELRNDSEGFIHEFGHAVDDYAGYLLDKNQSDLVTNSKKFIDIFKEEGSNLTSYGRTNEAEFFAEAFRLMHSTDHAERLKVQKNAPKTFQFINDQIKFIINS
Autofluor counter: compound fluorescence in toxin protease inhibitor counterscreen | fluorescence intensity (test concentration not listed) | compound autofluorescence counterscreen, microsphere flow cytometry; hits give high values | hit rate 3.1% among 360,000 | AID 624483; in the data active means fluorescence intensity above about 16000; inconclusive means no clear call, values can overlap the other calls
BoNTA LC inh 1: BoNT/A light chain protease inhibition | shares compounds with BoNT F protease | hit rate 3% among 720 | multiplex microsphere protease assay, flow cytometry | inhibition, % at 10 µM; in the data active means inhibition above about 32%
BoNTF LC inh 1: BoNT/F light chain protease inhibition; shares compounds with BoNT F protease; multiplex microsphere protease cleavage assay, flow cytometry; inhibition, % at 10 µM; 720 tested, under 10 active; AID 602140
LF protease CP1: inhibitors of Bacillus anthracis lethal factor protease; shares compounds with BoNT F protease; multiplex microsphere protease cleavage assay, LF; inhibition, % at 10 µM; 720 tested, under 10 active; AID 602142
Each line names hits and unclear results; the compound was inactive in the other large screens (follow-up assays come after a bar, where shown). Unless noted, how the calls were made is not given here.

Cc1cc(C(=O)O)sc1C	BoNT F protease 36 | BoNTA LC inh 1 inactive | BoNTF LC inh 1 inactive | LF protease CP1 inactive
Oc1[nH]c(N=C2N=c3ccccc3=N2)c2ccccc12	BoNT F protease 111 | BoNTA LC inh 1 inactive | BoNTF LC inh 1 32 | LF protease CP1 inactive
Cc1ccccc1S(=O)(=O)N1CCN(c2ccc3c(c2)C2CC3CCN2C(=O)OCc2ccccc2)CC1 (stereo not drawn)	none
CC(=O)Nc1ccc(S(=O)(=O)Nc2nc3ccccc3nc2N2CCc3ccccc3C2)cc1	none
COc1ccccc1NC(=O)N1CCN(c2ccnc3cc(Cl)ccc23)CC1	none
O=C(Cn1c(=O)oc2ccc(Cl)cc21)NC1CCCCC1	none
O=C(Nc1ccccc1)c1ccc(S(=O)(=O)Nc2cccc(O)c2)cc1	none | BoNTA LC inh 1 inactive | BoNTF LC inh 1 inactive | LF protease CP1 inactive
COc1ccc(N2CCN(C(=O)c3ccc(C(C)(C)C)cc3)CC2)cc1	none
Cc1nc(N2CCN(C(c3ccccc3)c3ccccc3)CC2)[nH]c(=O)c1C	BoNT F protease 35 | BoNTA LC inh 1 inactive | BoNTF LC inh 1 inactive | LF protease CP1 inactive
Cc1ccc(C)c(S(=O)(=O)Nc2ccc(-n3cnnn3)cc2)c1	none
Cc1cccn2c(=O)c(C=O)c(N3CC(C)OC(C)C3)nc12 (stereo not drawn)	none
O=C(COc1ccccc1)NCc1n[nH]c(=S)n1-c1ccccc1	BoNT F protease 47 | BoNTA LC inh 1 inactive | BoNTF LC inh 1 inactive | LF protease CP1 inactive
Cc1cc(C)nc(NS(=O)(=O)c2ccc(NC(=O)c3ccc4c(c3)OCCO4)cc2)n1	BoNT F protease 36 | BoNTA LC inh 1 inactive | BoNTF LC inh 1 inactive | LF protease CP1 inactive
CCOc1ccc2nc3cc(NCc4ccc(OC)cc4)ccc3c(N)c2c1	BoNT-A LC inh2 70 | BoNTA LC inh 1 33 | BoNTF LC inh 1 inactive | LF protease CP1 inactive
CCC(C)c1cc(S(=O)(=O)N2CCOCC2)ccc1OC (stereo not drawn)	BoNT F protease 44 | BoNTA LC inh 1 inactive | BoNTF LC inh 1 inactive | LF protease CP1 inactive
COc1ccc(NC(=O)c2cc(-c3ccc(C)cc3)on2)cc1OC	BoNT F protease inconclusive
COc1cccc(C(=O)NCc2ccc3c(c2)cc(C)n3C)c1	BoNT-A LC inh2 75 | BoNTA LC inh 1 inactive | BoNTF LC inh 1 inactive | LF protease CP1 inactive
Cc1ccc(-c2c(C(=O)O)c3ccccc3[nH]c2=O)cc1	none
O=[N+]([O-])c1ccc(N2N=C(c3ccco3)CC2c2ccccc2)cc1 (stereo not drawn)	BoNT-A LC inh2 32 | BoNTA LC inh 1 inactive | BoNTF LC inh 1 inactive | LF protease CP1 inactive
Cc1nnc(SCC(=O)NC(C)(C)C)n1C1CCCCC1	BoNT F protease 40 | BoNTA LC inh 1 inactive | BoNTF LC inh 1 inactive | LF protease CP1 inactive
CCn1c(CCNC(=O)c2ccc(OC)c(OC)c2)nc2ccccc21	BoNT F protease 40 | BoNTA LC inh 1 inactive | BoNTF LC inh 1 inactive | LF protease CP1 inactive
CC(=O)Nc1ccc(N(C(=O)c2ccco2)C(C(=O)NC2CCCC2)c2ccncc2)cc1 (stereo not drawn)	none
COc1ccc(CN2CCN(CC3CC3)CC2CCO)c(C)c1C (stereo not drawn)	Anthrax LF inh2 43 | BoNTA LC inh 1 inactive | BoNTF LC inh 1 inactive | LF protease CP1 inactive
CCC(C(=O)N1CCOCC1)n1c2ccccc2c2nc(=O)cc(C)n21 (stereo not drawn)	none
CCOC(=O)CNC(=O)Cn1cnc2c(nnn2-c2cccc(OC)c2)c1=O	none
Cc1[nH]c(=O)[nH]c(=O)c1S(=O)(=O)Nc1ccc(F)c(Cl)c1	Anthrax LF inh2 33 | BoNTA LC inh 1 inactive | BoNTF LC inh 1 inactive | LF protease CP1 inactive
O=C(O)C1C2C=CC(C2)C1C(=O)N1CCc2ccccc21 (stereo not drawn)	BoNT F protease 39 | BoNTA LC inh 1 inactive | BoNTF LC inh 1 inactive | LF protease CP1 inactive
CCN(Cc1ccccc1)S(=O)(=O)c1csc(C(N)=O)c1	none
O=C1CN(C(=O)c2ccc(Cl)c([N+](=O)[O-])c2)c2ccccc2N1	Anthrax LF inh2 32 | BoNTA LC inh 1 inactive | BoNTF LC inh 1 inactive | LF protease CP1 inactive
O=C(Nc1nc2c(s1)CN(Cc1ccccc1)CC2)c1cccc(S(=O)(=O)N2CCc3ccccc32)c1	Anthrax LF inh2 30 | BoNTA LC inh 1 inactive | BoNTF LC inh 1 inactive | LF protease CP1 inactive
CC1CCN(C(=O)CSc2nc3c(c(=O)n2C)SC(C)C3)CC1 (stereo not drawn)	none
COc1ccc(C(=O)OCC(=O)N2c3ccccc3CC2C)cc1S(=O)(=O)N1CCOCC1 (stereo not drawn)	none
O=C(Cc1ccccc1)c1ccc(Cl)cc1	BoNT F protease inconclusive, BoNT-A LC inh2 inconclusive, Anthrax LF inh2 30 | BoNTA LC inh 1 inactive | BoNTF LC inh 1 inactive | LF protease CP1 inactive
N#Cc1ccc(-c2ccco2)nc1SCC(=O)c1ccc(Cl)cc1	BoNT F protease inconclusive, BoNT-A LC inh2 55, Anthrax LF inh2 41 | BoNTA LC inh 1 inactive | BoNTF LC inh 1 inactive | LF protease CP1 inactive
CC(C)N(C)Cc1cn(C)nc1-c1ccc(Oc2ccccc2)cc1	BoNT F protease 36 | BoNTA LC inh 1 inactive | BoNTF LC inh 1 inactive | LF protease CP1 inactive
NC(=O)Cn1nc(-c2ccccc2)nc1-c1ccccc1	BoNT F protease inconclusive, Anthrax LF inh2 31 | BoNTA LC inh 1 inactive | BoNTF LC inh 1 inactive | LF protease CP1 inactive
CCC1C(c2ccccc2)=CCC(C(=O)O)C1C (stereo not drawn)	none
CCc1nc(SCC(=O)NCCc2ccccc2)n[nH]1	BoNT F protease 35 | BoNTA LC inh 1 inactive | BoNTF LC inh 1 inactive | LF protease CP1 inactive
O=C(Nc1ccc(Nc2ccncc2)cc1)c1ccc([N+](=O)[O-])cc1	Anthrax LF inh2 36 | BoNTA LC inh 1 inactive | BoNTF LC inh 1 inactive | LF protease CP1 inactive
COc1cccc(-n2c(/C=C/c3ccc(O)c(O)c3)nc3ccccc3c2=O)c1	none
CCCn1c2ccccc2c2nc3ccccc3nc21	BoNT-A LC inh2 57, Anthrax LF inh2 31 | BoNTA LC inh 1 inactive | BoNTF LC inh 1 inactive | LF protease CP1 inactive
O=C(NCCCn1ccnc1)Nc1ccc(Cl)c(Cl)c1	none
O=C1CC(N2CCN(c3ccc(Cl)cc3)CC2)C(=O)N1c1ccc(F)cc1 (stereo not drawn)	BoNT F protease 56 | BoNTA LC inh 1 inactive | BoNTF LC inh 1 inactive | LF protease CP1 inactive
CCOC(=O)CCCCC(=O)c1[nH]c(=O)[nH]c1CSc1nc(C)cc(C)n1	none | BoNTA LC inh 1 inactive | BoNTF LC inh 1 inactive | LF protease CP1 inactive
COc1ccc(C(=O)O)cc1S(=O)(=O)N1CCN(Cc2ccc3c(c2)OCO3)CC1	none
O=C1C2C3C=CC(CC3)C2C(=O)N1c1ccc(Cl)cc1Cl (stereo not drawn)	BoNT F protease 60 | BoNTA LC inh 1 inactive | BoNTF LC inh 1 inactive | LF protease CP1 inactive
COc1ccc(CC(=O)NCc2ccc3c(c2)cc(C)n3C)cc1	BoNT-A LC inh2 91 | BoNTA LC inh 1 inactive | BoNTF LC inh 1 inactive | LF protease CP1 inactive
CC(=O)N1CCOc2ccc(S(=O)(=O)NC[C@H]3O[C@@H](n4cnc5c(N)ncnc54)[C@H](O)[C@@H]3O)cc21	none
